Bioassay records (PubChem BioAssay)
DT40 TDP1 no CPT: qHTS for Inhibitors of human tyrosyl-DNA phosphodiesterase 1 (TDP1): qHTS in cells in absence of CPT | DT40 Tdp1-/- hTDP1 cells, no CPT, ATP luminescence, 48 h | Potency, µM (titrated, usually from 46.2 µM), for inactives: top-dose activity change, negative = growth inhibition, hits mostly inhibitors | 420,000 compounds, 15% hits; also: nearly all actives have a fitted effect of over 55% in size
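Growth of hTDP1-complemented DT40 Tdp1-knockout cells is measured by ATP luminescence after at least 48 hr compound exposure at 37 °C, with DMSO substituting for the 20 nM CPT used in the parallel screen.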
HT1080-NT tox: qHTS for induction of synthetic lethality in tumor cells producing 2HG: qHTS for the HT-1080-NT fibrosarcoma cell line. Potency, µM (series often up to 46.1 µM), without a hit: top-dose activity, negative = less viability, hits mostly cytotoxic. HT-1080-NT fibrosarcoma viability, CellTiter-Glo ATP luminescence, 48 h. 360,000 compounds, 1.6% hits;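 also: NT is the 2HG producing partner of a matched IDH1 knockdown line; 0% = DMSO-treated cells and -100% = media-only wells without cells; nearly all actives have a fitted effect of over 55% in size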
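HT-1080-NT; 750 cells/well; 5% FBS RPMI; 48 h compound, 37 degrees C; CellTiter-Glo luminescence; curve fitting and curve-class assignment.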
KB-V1 cytotox: qHTS assay for MDR1-selective chemotherapeutics: Primary screen using the drug-selected MDR subline cells KB-V1; Potency, µM (titrated, usually from 46.1 µM), hits mostly cytotoxic; 400,000 compounds, 3.4% hits; AID 1347076, 2019; KB-V1 MDR cells viability, CellTiter-Glo, 72 h; also: nearly all actives have a fitted effect of over 60% in size
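Cytotoxicity via CellTiter-Glo luminescence after 72 h compound exposure at 37 degrees C. Cells: drug-selected KB-V1 line, DMEM phenol-red free plus 10% FBS. Compounds tested at multiple concentrations; normalized data fitted to concentration-effect curves.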
KB-3-1 tox: qHTS assay for MDR1-selective chemotherapeutics: Primary screen using the parental adenocarcinoma cell KB-3-1. Potency, µM (doses to about 46.1 µM), most hits filed as cytotoxic. AID 1347075, 2019. 400,000 compounds, 1.4% hits. KB-3-1 viability, CellTiter-Glo ATP luminescence, 72 h; also: nearly all actives have a fitted effect of over 60% in size
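72 h, 37 °C compound treatment of KB-3-1 parental cells; CellTiter-Glo added, 10 min, luminescence read. Data corrected against DMSO-only plates and normalized before curve fitting.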
DT40 TDP1 CPT: qHTS for Inhibitors of human tyrosyl-DNA phosphodiesterase 1 (TDP1): qHTS in cells in presence of CPT | chicken DT40 Tdp1-/-;hTDP1 cells + 20 nM CPT, ATP luminescence, 48 h | Potency, µM (highest dose often 46.2 µM), without a hit: at the highest dose activity change, negative = growth inhibition, actives largely listed as inhibitors | 420,000 compounds, 12% hits | AID 686979, 2013; also: nearly all actives have a fitted effect of over 55% in size
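Chicken DT40 Tdp1-/- cells complemented with human TDP1, 400 cells/well, exposed to compounds plus 20 nM camptothecin for at least 48 h at 37 C; viability read as ATP content by CellTiter-Glo luminescence.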
HT1080 IDH1KD tx: qHTS for induction of synthetic lethality in tumor cells producing 2HG: qHTS for the HT-1080-IDH1KD cell line; HT-1080 IDH1 knockdown viability, ATP luminescence, 48 h; Potency, µM (series often up to 46.1 µM), for inactives: at the top dose activity, negative = toxicity, hits mostly cytotoxic; 360,000 compounds, 2% hits; AID 686971, 2013;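 also: 0% = DMSO wells and -100% = cell-free medium wells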
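% activity derives from luminescence (CellTiter-Glo), normalised to DMSO and no-cell wells. HT-1080-IDH1KD cells, 750/well, had 48 h compound exposure at 37 °C.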
Numbers without * were called inactive; i = inactive; u = inconclusive; x = no result given. Sampled rows, rich in hits. Any-hit rate of the full collection: about 19%. Calls follow the shape of the dose curve; as a rule, active = well fitted curve in the direction sought with a large enough effect; inconclusive = small, poorly fitted or top-dose-only effect, or another doubt; inactive = no such curve, though single readings can be large; an effect the other way counts as inactive or inconclusive. Unless noted, % is scaled to controls: 0 for no effect and ±100 for the full control effect; potency is read from the fitted curve at half-maximal effect.

SMILES	DT40 TDP1 no CPT	HT1080-NT tox	KB-V1 cytotox	KB-3-1 tox	DT40 TDP1 CPT	HT1080 IDH1KD tx
CC(C)(C)OC(=O)C[C@@H]1C/C=C\C[C@@H](CC(=O)N(CCO)Cc2ccccc2)C(=O)N[C@H](C(C)(C)C)COC1=O	u	12%	i	u	21µM*	7%
CC1(C(=O)NS(=O)(=O)c2ccc(Cl)cc2)CCN1C(=O)c1ccccc1 (centres undefined)	-3%	4%	u	i	0%	7%
COc1cc(C(=O)OCC(=O)N2c3ccccc3NC(=O)C2(C)C)ccc1OCC(C)C	u	-2%	21µM*	i	u	-14%
CCOc1cc(/C=C2/C(=N)N3OC(C)=CC3=NC2=O)ccc1OCCOc1ccccc1	u	-11%	i	i	u	-12%
CCCCNC(=S)N/N=C/c1sccc1C	1.5µM*	-2%	i	i	0.92µM*	0%
COC(=O)C1=C(C)N(c2ccc(Cl)cc2)/C(=C/c2cccs2)C1=O	13µM*	4%	i	i	u	3%
Cc1cc(Br)cn2c(Cc3ccccc3)c(C3CCCCC3)nc12	16µM*	2%	u	u	18µM*	7%
CC(NC(=O)CN1C(=O)NC2(CCCCCC2)C1=O)c1ccccc1Cl (centres undefined)	1%	2%	i	i	-15%	6%
COc1ccc(Cn2c(=O)c3ccccc3n3c(-c4cccc(OC)c4OC)nnc23)cc1	16µM*	x	u	i	u	x
Nc1c(C(=O)NC2CCCC2)c2nc3ccccc3nc2n1/N=C/c1cccnc1	18µM*	14%	u	i	16µM*	14%
CC(=O)c1cccc(S(=O)(=O)N2CCCC(c3nc(-c4ccc(C)o4)no3)C2)c1 (centres undefined)	u	3%	i	i	18µM*	8%
Cc1cc(C(=O)COC(=O)c2ccc(NC(=O)CC#N)cc2)c(C)n1CC(F)(F)F	-28%	-2%	i	i	-5%	0%
COC(=O)N1CCC[C@@]2(CCN(C(=O)Nc3cccc(C#N)c3)C2)C1	0.046µM*	x	x	x	u	x
CC(=O)Nc1ccc(N/C(N)=N/c2nc(C)cc(C)n2)cc1	u	-10%	i	i	u	-19%
COc1ccccc1CNCc1cccc(Oc2ccccc2)c1	u	-27%	i	i	u	u
CCn1c(SC/C=C/c2ccccc2)nnc1-c1cccs1	u	-1%	13µM*	i	u	0%
CCCCNc1nnc(SCC(=O)N2CCN(S(=O)(=O)c3ccc4ccccc4c3)CC2)s1	23µM*	-7%	u	i	u	-13%
O=C(NCCO)C(=O)Nc1cc2c3c(c1)CC(=O)N3CCC2	u	-2%	i	i	-4%	0%
COc1ccc(-c2onc(C)c2C)cc1S(=O)(=O)N1c2ccccc2CC1C (centres undefined)	u	x	x	x	23µM*	x
CCOC(=O)c1ccc2nc(C)c(CCC(C)=O)c(Cl)c2c1	-2%	-5%	i	i	-8%	-3%
O=C(CCn1c(=O)oc2ccccc21)Nc1cccc(Br)c1	-6%	2%	u	i	-6%	2%
Cc1cc(C)nc(SCc2cccc(C(=O)O)c2)n1	-16%	u	i	i	-9%	23%
CC(C)N(CC#CCC(O)(c1ccccc1)c1ccccc1)C(C)C	-25%	-16%	13µM*	i	-16%	4%
CN(C)C(=O)c1cc2c(c(-c3cccc(-c4ccccc4F)c3)n1)[C@@H](CCO)N(S(C)(=O)=O)C2	-12%	0%	i	i	-10%	1%
